Experimental data published in PubChem BioAssay (NCI).
The panel holds about 79,000 compounds, 15% with a hit somewhere; the sample as a whole holds those more often. Active and inactive are the calls of the source. Cut-off read from the data, not from the text of the source: active = growth inhibition above about 70%; inactive = the rest.

Assays:
[1] = NCI Yeast Anticancer Drug Screen. Data for the mec2-1 strain (AID 157); settings: S. cerevisiae mec2-1 strain, active compounds read high
Outline: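 Using mec2-1 yeast: add compound, measure growth, express inhibition versus vehicle-treated cultures.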

[2] = NCI Yeast Anticancer Drug Screen. Data for the rad14 strain (AID 159);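 note: 0% = growth of vehicle-treated control cultures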; settings: S. cerevisiae rad14 strain growth inhibition, active compounds read high
Outline: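 Screen for anticancer potential: a yeast strain altered in DNA damage repair is grown with compound, and reduced growth is quantified against vehicle controls.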

[3] = NCI Yeast Anticancer Drug Screen. Data for the sgs1 mgt1 strain (AID 161);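 note: 0% = growth of cultures given vehicle only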; settings: S. cerevisiae sgs1 mgt1 strain, active compounds read high
Outline: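 Percent growth inhibition was derived by comparing compound-exposed mutant yeast with vehicle-exposed cultures. The strain carries alterations in DNA damage repair.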

[4] = NCI Yeast Anticancer Drug Screen. Data for the CLN2oe strain (AID 163);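 note: 0% = growth of vehicle-only control cultures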; settings: S. cerevisiae CLN2oe strain, active compounds read high
Outline: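 Whole-cell yeast growth assay. A strain engineered for altered cell-cycle control received compound, and inhibition relative to vehicle-treated cultures was recorded.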

[5] = NCI Yeast Anticancer Drug Screen. Data for the cln2 rad14 strain (AID 165);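 note: 0% = growth equal to vehicle treated cultures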; settings: S. cerevisiae cln2 rad14 strain, active compounds read high
Outline: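 Yeast strain cln2 rad14, bearing defects in cell cycle control and DNA repair, serves as the test system; values reflect growth inhibition compared with vehicle.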

[6] = NCI Yeast Anticancer Drug Screen. Data for the bub3 strain (AID 167); settings: S. cerevisiae bub3 mutant strain, active compounds read high
Outline: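 Screening used yeast with an engineered genetic alteration affecting cell cycle control. Compound-exposed cultures were compared with vehicle cultures, and reduced growth was taken as inhibition.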

[7] = NCI Yeast Anticancer Drug Screen. Data for the wt2 strain (AID 169);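 note: 0% = growth of vehicle-treated yeast cultures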; settings: S. cerevisiae wt2 strain growth inhibition, active compounds read high
Outline: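 Treated yeast vs. vehicle-treated yeast: growth inhibition determined.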

[8] = NCI Yeast Anticancer Drug Screen. Data for the mlh1 strain (AID 171);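 note: 0% = growth of vehicle-treated control cultures of the same strain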; settings: S. cerevisiae mlh1 strain growth inhibition, active compounds read high
Outline: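 A yeast strain with a defined genetic lesion serves as the test organism. Cultures receive compound or vehicle, and growth is measured.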

[9] = NCI Yeast Anticancer Drug Screen. Data for the mlh1 rad18 strain (AID 175); settings: S. cerevisiae mlh1 rad18 strain growth inhibition, active compounds read high
Outline: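 Steps: expose repair-defective yeast to compound; measure growth; express inhibition against vehicle-treated controls.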

[10] = NCI Yeast Anticancer Drug Screen. Data for the rad52 strain (AID 147);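 note: 0% = growth of vehicle-treated control cultures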; settings: S. cerevisiae rad52 mutant growth inhibition, active compounds read high
Outline: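 Here a repair-compromised yeast strain receives each compound; its growth is then quantified and normalised to vehicle-only controls.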

[11] = NCI Yeast Anticancer Drug Screen. Data for the wt1 strain (AID 149);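 note: 0% = growth of vehicle-treated wt1 cultures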; settings: S. cerevisiae wt1 strain (SPY 50644) growth inhibition, active compounds read high
Outline: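 Using yeast strain wt1, compound-induced growth inhibition was determined against vehicle-treated cultures.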

[12] = NCI Yeast Anticancer Drug Screen. Data for the rad50EPP+ strain (AID 151);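 note: 0% = growth of vehicle-treated control cultures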; settings: S. cerevisiae rad50 mutant strain, active compounds read high
Outline: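 Read-out is yeast growth inhibition relative to vehicle; cells used were the rad50EPP+ strain.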

[13] = NCI Yeast Anticancer Drug Screen. Data for the mgt1 strain (AID 153); settings: S. cerevisiae mgt1 mutant growth inhibition, active compounds read high
Outline: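 Measured: inhibition of mgt1 yeast growth by compound, normalized to vehicle-treated cultures.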

[14] = NCI Yeast Anticancer Drug Screen. Data for the rad50 strain (AID 155);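 note: 0% = growth of vehicle-only cultures of the same strain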; settings: S. cerevisiae rad50 strain growth inhibition, active compounds read high
Outline: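 Relative growth inhibition (compound vs vehicle) was measured in yeast with a defined repair-gene alteration.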

[15] = NCI Yeast Anticancer Drug Screen. Data for the sgs1 strain (AID 173);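 note: 0% = growth of vehicle-only control cultures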; settings: S. cerevisiae sgs1 mutant, active compounds read high
Outline: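 A genetically defined yeast mutant is incubated with the test compound, and its growth is compared to that of the same strain given vehicle.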

[16] = NCI Yeast Anticancer Drug Screen. Data for the rad18 strain (AID 177); settings: S. cerevisiae rad18 mutant growth inhibition, active compounds read high
Outline: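 Measured value is growth inhibition of a yeast strain bearing a DNA repair alteration, referenced to vehicle-treated cells.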

[17] = at 5.0 µM (retest, dose inferred, filed as 0.5)
[18] = at 50.0 µM (retest, dose inferred, filed as 5.0)

Measured: growth inhibition

CCCCCCCC/C=C\CCCCCCCCN
active: [1]; at 33.0 µM 98% | [1]; at 50.0 µM 92.5% | [1]; at 100.0 µM 98% | [2]; at 33.0 µM 97% | [2]; at 100.0 µM 97% | [3]; [18] 98% | [3]; at 50.0 µM 93% | [4]; at 33.0 µM 98% | [4]; at 100.0 µM 97% | [5]; [18] 96% | [5]; at 50.0 µM 90% | [6]; at 33.0 µM 97% | [6]; [18] 97% | [6]; at 50.0 µM 91% | [6]; at 100.0 µM 96% | [7]; at 33.0 µM 98% | [7]; at 100.0 µM 97% | [8]; at 33.0 µM 97% | [8]; at 100.0 µM 97% | [9]; at 50.0 µM 91.3%
inactive: [1]; [17] 45% | [1]; at 11.0 µM -18% | [1]; [18] 30% | [2]; at 1.2 µM -22% | [2]; at 3.7 µM -21% | [2]; at 11.0 µM -19% | [3]; [17] -68% | [4]; at 1.2 µM 17% | [4]; at 3.7 µM 11% | [4]; at 11.0 µM 28% | [5]; [17] 42% | [6]; at 1.2 µM 0% | [6]; at 3.7 µM 14% | [6]; [17] -10% | [6]; at 11.0 µM 14% | [7]; at 1.2 µM -7% | [7]; at 3.7 µM -1% | [7]; at 11.0 µM -24% | [8]; at 1.2 µM -16% | [8]; at 3.7 µM -16% | [8]; at 11.0 µM -17% | [9]; [17] 26% | [9]; [18] 27%

CC(=O)O[C@H]1CC[C@@]2(C)C(=CC[C@@H]3C2CC[C@]2(C)C(=O)NC(=O)CC32)C1 (stereo partly specified)
active: [13]; at 33.0 µM 76% | [13]; at 100.0 µM 70% | [3]; [18] 74% | [3]; at 50.0 µM 81.5% | [7]; at 33.0 µM 73% | [7]; at 100.0 µM 71% | [8]; at 33.0 µM 75% | [15]; at 11.0 µM 70% | [15]; at 33.0 µM 86% | [15]; at 100.0 µM 79%
inactive: [10]; at 1.2 µM -33% | [10]; at 3.7 µM -35% | [10]; at 11.0 µM -42% | [10]; at 33.0 µM -29% | [10]; at 100.0 µM -41% | [11]; at 1.2 µM -17% | [11]; at 3.7 µM -7% | [11]; at 11.0 µM -21% | [11]; at 33.0 µM -17% | [11]; at 100.0 µM -21% | [12]; at 1.2 µM -8% | [12]; at 3.7 µM 0% | [12]; at 11.0 µM 25% | [12]; at 33.0 µM 54% | [12]; at 100.0 µM 27% | [13]; at 1.2 µM -28% | [13]; at 3.7 µM -19% | [13]; at 11.0 µM 56% | [14]; at 1.2 µM -31% | [14]; at 3.7 µM -29% | [14]; [17] -21% | [14]; at 11.0 µM -20% | [14]; at 33.0 µM -25% | [14]; [18] -29% | [14]; at 50.0 µM 12.4% | [14]; at 100.0 µM -28% | [1]; at 1.2 µM -21% | [1]; at 3.7 µM -15% | [1]; [17] -44% | [1]; at 11.0 µM -13% | [1]; at 33.0 µM -43% | [1]; [18] -6% | [1]; at 50.0 µM -12.2% | [1]; at 100.0 µM -23% | [2]; at 1.2 µM -29% | [2]; at 3.7 µM -27% | [2]; at 11.0 µM -26% | [2]; at 33.0 µM -11% | [2]; at 100.0 µM -41% | [3]; [17] 21% | [4]; at 1.2 µM 2% | [4]; at 3.7 µM -4% | [4]; at 11.0 µM -16% | [4]; at 33.0 µM -13% | [4]; at 100.0 µM -23% | [5]; [17] -6% | [5]; [18] 13% | [5]; at 50.0 µM 29.5% | [6]; at 1.2 µM -14% | [6]; at 3.7 µM -29% | [6]; [17] 1% | [6]; at 11.0 µM -22% | [6]; at 33.0 µM -20% | [6]; [18] 46% | [6]; at 50.0 µM 9.95% | [6]; at 100.0 µM -31% | [7]; at 1.2 µM 8% | [7]; at 3.7 µM 19% | [7]; at 11.0 µM 46% | [8]; at 1.2 µM 1% | [8]; at 3.7 µM 17% | [8]; at 11.0 µM 57% | [8]; at 100.0 µM 64% | [15]; at 1.2 µM 16% | [15]; at 3.7 µM 40% | [9]; [17] -17% | [9]; [18] 3% | [9]; at 50.0 µM -0.8% | [16]; at 1.2 µM -1% | [16]; at 3.7 µM 0% | [16]; at 11.0 µM 1% | [16]; at 33.0 µM 4% | [16]; at 100.0 µM 0%
